Assay results as given in PubChem BioAssay (EPA / NIEHS).
Activity calls are given as the source filed them. Rule for the calls: active = hit-call score of the fitted dose curve at least 0.9, where 1 is the maximum; inactive = score below 0.9.

Legend:
[1] = CCTE_Shafer_MEA_dev_interburst_interval_mean: CCTE's Neural Network Formation Assay for Mean Interburst Interval, Shafer Lab (AID 2284046);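 note: well-mean interburst interval of bursting electrodes as AUC over four recording days; curve fitted for decrease in interburst interval relative to DMSO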
Summary of the method: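 Network formation assay in primary rat cortical cultures, exposed from DIV 0 to 12. Mean interburst interval per well, integrated as AUC over four recordings.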

[2] = CCTE_Shafer_MEA_dev_network_spike_number: CCTE's Neural Network Formation Assay for Number of Network Spikes, Shafer Lab (AID 2284048);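 note: synchronized bursts across electrodes counted on days 5 7 9 12 and integrated as AUC; fit as a loss of signal meaning fewer network spikes than DMSO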
Summary of the method: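 Number of network spikes (coordinated firing across electrodes) recorded on days 5, 7, 9 and 12 and summarised as area under the curve. Rat cortical cultures on MEA, continuous compound exposure with full medium/treatment exchange at DIV 5 and 9.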

[3] = CCTE_Shafer_MEA_dev_network_spike_peak: CCTE's Neural Network Formation Assay for Mean Number of Electrodes in Network Spike, Shafer Lab (AID 2284049);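 note: fitted for loss of signal meaning fewer electrodes in network spikes than DMSO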
Summary of the method: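 Rat cortical primary culture, 1.5 x 10^5 cells/well, 48-well MEA (16 electrodes/well). Dosing day 0 through DIV 12, full media/compound exchange DIV 5, 9. AxIS adaptive spike detection; AUC over days 5/7/9/12; loss-of-signal vs DMSO.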

[4] = CCTE_Shafer_MEA_dev_spike_duration_mean: CCTE's Neural Network Formation Assay for Mean Spike Duration, Shafer Lab (AID 2284051);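 note: mean network spike duration pooled as area under curve over DIV 5 to 12 recordings; potency for a decrease in mean network spike duration versus DMSO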
Summary of the method: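 With DMSO as baseline, loss of mean network spike duration was scored from extracellular recordings of rat cortical neurons on MEA plates. Exposure spanned plating to DIV 12; the four recording days were collapsed into one AUC value.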

[5] = CCTE_Shafer_MEA_dev_network_spike_duration_std: CCTE's Neural Network Formation Assay for Standard Deviation of Network Spike Duration, Shafer Lab (AID 2284052);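 note: area under curve of spike duration SD across recording days 5 to 12; hits are decreases in network spike duration SD versus DMSO vehicle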
Summary of the method: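 Developing networks of rat cortical neurons were exposed over twelve days in vitro on 48-well MEA plates. Trapezoidal AUC of recordings (DIV 5–12) was analysed for signal loss relative to DMSO vehicle.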

[6] = CCTE_Shafer_MEA_dev_per_network_spike_spike_number_mean: CCTE's Neural Network Formation Assay for Mean Number of Spikes in a Network Spike, Shafer Lab (AID 2284053);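 note: fitted as decrease in spikes per network spike relative to DMSO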
Summary of the method: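 First, rat cortical cells (1.5 x 10^5/well) were seeded onto MEA wells; second, dosing began at plating and was refreshed on DIV 5 and 9; finally, network-spike spike counts across DIV 5–12 were summarized as AUC.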

[7] = UKN5_HCS_SBAD2_cell_viability: Viability Assessment in the University of Konstanz (UKN) Leist Lab Neurite Outgrowth Assay in human iPSC-derived immature Dorsal Root Ganglia Neurons (UKN5) (AID 2284056)
Summary of the method: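 iPSC-derived immature peripheral neurons (SBAD2) seeded on Matrigel with CHIR99021, SU5402 and DAPT, dosed 1 h later for 24 h. Viability from Hoechst H-33342 and calcein-AM live staining, high-content imaging; bidirectional fit versus DMSO.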

[8] = UKN5_HCS_SBAD2_neurite_outgrowth: University of Konstanz (UKN) Leist Lab Neurite Outgrowth Assay in human iPSC-derived immature Dorsal Root Ganglia Neurons (UKN5) (AID 2284070); conditions: actives raise or lower the signal
Summary of the method: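 Neurite area from calcein-AM high-content images after 24 h exposure (staining included), with H-33342 for viability, fitted both directions against DMSO. Cells: thawed immature SBAD2 peripheral neurons, 100.000 cells/cm2, with CHIR99021, SU5402, DAPT; dosing 1 h after seeding.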

[9] = CCTE_Shafer_MEA_dev_mutual_information_norm: CCTE's Neural Network Formation Assay for Mutual Information Normalization, Shafer Lab (AID 2284091);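 note: mutual information between electrodes summarised as area under curve across four recording days; potency is for a decrease in mutual information relative to DMSO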
Summary of the method: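 Shared information across electrodes, tracked on days 5, 7, 9 and 12 of network development and collapsed as trapezoidal area under the curve. Rat cortical cultures were treated continuously from plating, with treatment renewed at feeds on DIV 5 and 9; DMSO baseline, negative-direction fit.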

[10] = CCTE_Shafer_MEA_dev_correlation_coefficient_mean: CCTE's Neural Network Formation Assay for Mean Correlation Coefficient, Shafer Lab (AID 2284093);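 note: well mean pairwise spike train correlation integrated as AUC over recording days 5 to 12; potency fitted for loss of correlation relative to DMSO vehicle wells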
Summary of the method: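 Extracellular firing from rat cortical networks on 48-well MEAs, DMSO-referenced, negative fitting direction. Compound present from plating to DIV12; mean pairwise correlation per well integrated over DIV5–12 recordings by trapezoidal AUC.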

[11] = UKN2_HCS_IMR90_neural_migration: University of Konstanz (UKN) Leist Lab Neural Crest Cell Migration Assay in human induced IMR90 Pluripotent Stem Cells (UKN2) (AID 2284204); conditions: actives raise or lower the signal
Summary of the method: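 High-content imaging of calcein-AM and Hoechst stained cells quantifies migration into a stopper-defined gap after 24 h compound exposure. Neural crest cells from IMR90 iPSC migrated 24 h in EGF/FGF N2-S medium before dosing; DMSO baseline.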

[12] = UKN4_HCS_LUHMES_neurite_outgrowth: University of Konstanz (UKN) Leist Lab Neurite Outgrowth Assay in human LUHMES cells (UKN4) (AID 2284206); conditions: actives raise or lower the signal
Summary of the method: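 After 24 h compound treatment beginning shortly after replating of 2-day-differentiated LUHMES cells, calcein-AM and H-33342 live staining allowed high-content imaging of neurite area and viability. Fitted bidirectionally against DMSO.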

[13] = IUF_NPC1b_proliferation_BrdU_72hr: Leibniz Research Institute for Environmental Medicine (IUF) 72-hour Neural Progenitor Cell Bromodeoxyuridine (BrdU) Proliferation Assay (NPC1b) (AID 2284207)
Summary of the method: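 Human fetal cortex-derived (GW 16-19) neural progenitor spheres, 0.25-0.35 mm, one per well in EGF/FGF proliferation medium, exposed to compound for 72 h at 37C, pH 7.2-7.6. BrdU incorporation over the final 16 h read by luminescence ELISA, relative to DMSO.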

[14] = IUF_NPC1a_proliferation_area_72hr: Leibniz Research Institute for Environmental Medicine (IUF) 72-hour Neural Progenitor Cell Proliferation Area Assay (NPC1a) (AID 2284208)
Summary of the method: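 Single 0.25–0.35 mm human fetal neural progenitor spheres in proliferation medium with EGF and FGF, exposed 72 h from plating without renewal at 37C, pH 7.2-7.6. Sphere area growth measured by automated phase-contrast imaging, relative to DMSO.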

[15] = IUF_NPC1_viability_72hr: Viability Assessment at 72 hours in the Leibniz Research Institute for Environmental Medicine (IUF) Neural Progenitor Cell Proliferation Assay (NPC1) (AID 2284209)
Summary of the method: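 Viability was measured by resazurin-to-resorufin fluorescence (alamar blue) after 72 h of continuous exposure without compound renewal. Each well held one hNPC sphere (gestational week 16-19 fetal cortex, 0.25-0.35 mm) cultured in EGF/FGF proliferation medium at 37C and pH 7.2-7.6.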

[16] = CCTE_Mundy_HCI_Cortical_Synap_Neur_Matur_NeuriteSpotCountPerNeuriteLength: CCTE's Synaptogenesis and Neurite Maturation Assay in rat cortical cells for Neurite Spot Count per Neurite Length, Mundy Lab (AID 2284210)
Summary of the method: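 Synaptophysin spots per unit neurite length, measured by automated imaging of MAP2/synaptophysin/Hoechst-stained neurons. Cultures from rat cortex received chemical at DIV 7 with media change through DIV 12; glial growth arrested by AraC at DIV 5; DMSO baseline.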

[17] = CCTE_Mundy_HCI_Cortical_NOG_NeuriteLength: CCTE's Neurite Outgrowth Assay in rat cortical cells for Neurite Length, Mundy Lab (AID 2284213)
Summary of the method: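 First, rat primary cortical cells were plated and, 2 h later, given test chemical as a 1/10 dilution. Finally, βIII-tubulin immunostaining enabled automated imaging of neurite length.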

[18] = CCTE_Mundy_HCI_Cortical_Synap_Neur_Matur_NeuriteLength: CCTE's Synaptogenesis and Neurite Maturation Assay in rat cortical cells for Neurite Length, Mundy Lab (AID 2284214)
Summary of the method: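 Neurite length quantified by automated high-content imaging of MAP2, synaptophysin and Hoechst staining. Rat cortical cells received chemical from DIV 7 to DIV 12 […], glial growth arrested by AraC at DIV 5; DMSO baseline.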

[19] = CCTE_Mundy_HCI_Cortical_Synap_Neur_Matur_NeuriteSpotCountPerNeuron: CCTE's Synaptogenesis and Neurite Maturation Assay in rat cortical cells for Neurite Spot Count per Neuron Count, Mundy Lab (AID 2284215)
Summary of the method: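 Rat primary cortical cultures given AraC at DIV 5, dosed from DIV 7 to DIV 12 with media change. Fixed, stained for MAP2, synaptophysin and Hoechst; neurite-associated synaptophysin puncta per neuron quantified by high-content imaging versus DMSO.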

[20] = TAMU_PeakParms_SingleDonor1434_Chronotropy: Texas A&M University (TAMU) 1.5-hr Human Induced Pluripotent Stem Cell (iPSC)-derived Cardiomyocytes Calcium (Ca+2) Flux Assay for Cardiotoxicity: Chronotropy (changes in peak frequency) (AID 2284217); conditions: actives raise or lower the signal
Summary of the method: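 Using fluorescent Ca2+ flux, average beats per second are measured in human iPSC-derived cardiomyocytes treated 90 min (0.5% DMSO vehicle, 0.2–100 uM). Non-beating data points are removed; activity is modeled in both directions relative to DMSO controls.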

CC1(C)[C@H](C(=O)O[C@H](C#N)c2cccc(Oc3ccccc3)c2)[C@@H]1C=C(Br)Br
outcome [1]: inactive
AC50 [2]: 0.853 µM (active)
AC50 [3]: 7.55 µM (active)
AC50 [4]: 6.4 µM (active)
AC50 [5]: 3.82 µM (active)
AC50 [6]: 3.96 µM (active)
AC50 [7]: 115 µM (active)
AC50 [8]: 111 µM (active)
AC50 [9]: 0.641 µM (active)
AC50 [10]: 2.04 µM (active)
outcome [11]: inactive
outcome [12]: inactive
outcome [13]: inactive
outcome [14]: inactive
outcome [15]: inactive
outcome [16]: inactive
outcome [17]: inactive
AC50 [18]: 8.82 µM (active)
AC50 [19]: 7.04 µM (active)
outcome [20]: inactive
